Data reported in PubChem BioAssay (NCATS).
Results filed as inconclusive are left out. Calls of active or inactive are those of the source. The call rests on the fitted dose curve; in most records, active means well fitted curve in the direction sought with a large enough effect; inconclusive means small, poorly fitted or top-dose-only effect, or another doubt; inactive means no such curve, though single readings can be large; an effect the other way counts as inactive or inconclusive.

Assays:
[1] = P-glycoprotein substrates identified in KB-8-5-11 adenocarcinoma cell line, qHTS therapeutic library screen (AID 1346987); further: nearly all actives have a fitted effect of over 65% in size; further: potency means the concentration at half of the fitted maximal effect
Method in brief: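 KB-8-5-11, a colchicine-selected P-gp-overexpressing KB-3-1 subline, was grown without colchicine for the assay. Cells were seeded at 500 cells/well, dosed in concentration-response and incubated 72 h at 37 degree C, 5% CO2. Viability was read by CellTiter-Glo luminescence.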

[2] = test system: Zika virus NS2B-NS3 protease (linked construct); experiment: Primary screen NINDS Rhodamine qHTS for Zika virus inhibitors (AID 1347160); further: nearly all actives have a fitted effect of over 55% in size
Method in brief: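 Kinetic fluorescence (Ex 480 nm, Em 540 nm) over 15 min with 1.5 microM Rhodamine110 peptide and 25 nM linked protease.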

[3] = target: Calcium and integrin-binding protein 1 (Homo sapiens) (UniProt Q99828); experiment: Primary qHTS for Identification of Calcium Integrin Binding Protein 1 (CIB1) Competitor (AID 1508620);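 further: GST tagged CIB1 binding a fluorescein labelled alphaIIb integrin peptide tracer; top concentration of the series differs between compounds; on the % scale 0 is the no-effect control and ±100 the full control effect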
Method in brief: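 Fluorescence polarization competition: CIB1-GST (1 uM final) preincubated with compound 15 min at room temperature, then FITC-labeled alphaIIb peptide (100 nM final) added for another 15 min. Polarization read at Ex 480/Em 540.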

[4] = target: Glutathione peroxidase 1 (Homo sapiens) (UniProt P07203); experiment: Primary qHTS Assay for Inhibitors of Recombinant Selenoprotein Glutathione Peroxidase 1 (GPX1) (AID 1845191); further: nearly all actives have a fitted effect of over 65% in size
Method in brief: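 Recombinant GPX1 (10 nM final) was preincubated with compound for 30 min at room temperature, then reacted with 1 mM GSH, 0.5 mM CHP, 0.5 mM NADPH and 100 nM glutathione reductase; NADPH fluorescence (340/450 nm) was read at 0 and 15 min.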

[5] = target: Phospholipid hydroperoxide glutathione peroxidase GPX4 (Homo sapiens) (UniProt P36969); experiment: Primary qHTS Assay for Inhibitors of Recombinant Selenoprotein Glutathione Peroxidase 4 (GPX4) (AID 1845192); further: on the % scale 0 is the no-effect control and ±100 the full control effect; nearly all actives have a fitted effect of over 65% in size
Method in brief: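 GR-coupled readout: 100 nM GR, 1 mM GSH, 0.5 mM NADPH; NADPH fluorescence (ex 340/em 450 nm) read at t=0 and after 15 min RT. GPX4 200 nM, preincubated 30 min with compound; substrate 0.5 mM CHP.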

[6] = target: Luciferin 4-monooxygenase (Photinus pyralis) (UniProt P08659); experiment: Primary firefly luciferase (FLuc) qHTS assay for identification of artifact compounds. (AID 1845220); settings: outcome: dose series up to 54.1 µM unless noted; further: nearly all actives have a fitted effect of over 60% in size
Method in brief: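 Reaction readout was CCD-imaged luminescence, taken 5 min after adding 10 nM purified firefly enzyme to compound-treated wells holding 10 uM luciferin and ATP in pH 7.6 buffer.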

[7] = test system: Nanoluciferase (engineered Oplophorus gracilirostris luciferase); experiment: Primary Nanoluciferase (NLuc) qHTS assay for identification of artifact compounds. (AID 1845222);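 further: NLuc secreted into diluted conditioned medium of S16 cells; 0% = DMSO and -100% = no enzyme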
Method in brief: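 Concentration-response data were obtained by luminescence after 5 min with Nano-Glo substrate at 1:100. The enzyme was diluted S16 NLuc-expressing cell medium, preincubated with compound for 15 min at RT. Curves were fitted with a 4-parameter Hill model.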

CRL-7250 = normal cell line; experiment: Cytotoxic Profiling of Annotated Libraries Using Quantitative High-Throughput Screening (AID 1296008); settings: Five cell lines viability, CellTiter-Glo ATP luminescence, 48-72 h; max response: hits give low values; further: nearly all actives have a fitted effect of over 60% in size; further: potency means the concentration at half of the fitted maximal effect; on max response: on the % scale 0 is the no-effect control and ±100 the full control effect
Method in brief: (§1)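 Compounds were pin-transferred onto cells and incubated 48 or 72 hr at 37 degree Celsius, 95% humidity. CellTiter-Glo was added, plates sat 10 min at room temperature, then ATP-coupled luminescence was imaged as the viability read-out.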

NIH3T3 = experiment: as above; settings: Five cell lines viability, CellTiter-Glo ATP luminescence, 48-72 h; max response: hits give low values
Method in brief: as §1

Hek293T = experiment: Primary qHTS to identify gynecologic anti-cancer compounds using libraries of approved drugs and bioactive compounds (AID 1345084); settings: Gynecologic cancer cell panel viability, ATPlite luminescence, 48 h, control line for the selectivity index; series mostly up to 57.5 µM; further: nearly all actives have a fitted effect of over 55% in size; further: potency means the concentration at half of the fitted maximal effect
Method in brief: (§2)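 Cells, 1,000 per well, plated 16 h, then exposed 48 h at 37 C to compounds. Viability by ATPlite luminescence after 15 min at room temperature.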

PA-1 = experiment: as above; settings: Gynecologic cancer cell panel viability, ATPlite luminescence, 48 h; series mostly up to 57.5 µM
Method in brief: as §2

Tov112D = experiment: as above; settings: Gynecologic cancer cell panel viability, ATPlite luminescence, 48 h; series mostly up to 57.5 µM
Method in brief: as §2

C33A = experiment: as above; settings: Gynecologic cancer cell panel viability, ATPlite luminescence, 48 h; series mostly up to 57.5 µM
Method in brief: as §2

CAOV3 = experiment: as above; settings: Gynecologic cancer cell panel viability, ATPlite luminescence, 48 h; series mostly up to 57.5 µM
Method in brief: as §2

CASKI = experiment: as above; settings: Gynecologic cancer cell panel viability, ATPlite luminescence, 48 h; series mostly up to 57.5 µM
Method in brief: as §2

Es-2 = experiment: as above; settings: Gynecologic cancer cell panel viability, ATPlite luminescence, 48 h; series mostly up to 57.5 µM
Method in brief: as §2

HeLa = experiment: as above; settings: Gynecologic cancer cell panel viability, ATPlite luminescence, 48 h; series mostly up to 57.5 µM
Method in brief: as §2

JEG-3 = experiment: as above; settings: Gynecologic cancer cell panel viability, ATPlite luminescence, 48 h; series mostly up to 57.5 µM
Method in brief: as §2

OV90 = experiment: as above; settings: Gynecologic cancer cell panel viability, ATPlite luminescence, 48 h; series mostly up to 57.5 µM
Method in brief: as §2

Tov-21-G = experiment: as above; settings: Gynecologic cancer cell panel viability, ATPlite luminescence, 48 h; series mostly up to 57.5 µM
Method in brief: as §2

Chain of Phospholipid hydroperoxide glutathione peroxidase GPX4 (Homo sapiens) (P36969 whole entry, looked up): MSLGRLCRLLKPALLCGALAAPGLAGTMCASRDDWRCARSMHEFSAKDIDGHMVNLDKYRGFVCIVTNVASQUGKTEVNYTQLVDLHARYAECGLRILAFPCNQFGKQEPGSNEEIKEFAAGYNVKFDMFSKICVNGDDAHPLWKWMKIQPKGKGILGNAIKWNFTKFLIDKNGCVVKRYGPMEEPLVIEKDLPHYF
Chain of Glutathione peroxidase 1 (Homo sapiens) (P07203 whole entry, looked up): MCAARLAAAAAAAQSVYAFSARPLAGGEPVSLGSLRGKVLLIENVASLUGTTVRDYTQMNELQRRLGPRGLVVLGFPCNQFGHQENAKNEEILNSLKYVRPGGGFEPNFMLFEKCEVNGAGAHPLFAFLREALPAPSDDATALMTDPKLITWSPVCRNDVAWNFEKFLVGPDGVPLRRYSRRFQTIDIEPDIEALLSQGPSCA
Chain of Calcium and integrin-binding protein 1 (Homo sapiens) (Q99828 whole entry, looked up): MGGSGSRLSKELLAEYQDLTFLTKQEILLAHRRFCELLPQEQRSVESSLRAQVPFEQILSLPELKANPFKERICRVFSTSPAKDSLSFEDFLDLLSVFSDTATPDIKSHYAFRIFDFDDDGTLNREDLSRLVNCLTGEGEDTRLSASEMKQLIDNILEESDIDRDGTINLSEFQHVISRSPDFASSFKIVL

C/C=C(\C)C(=O)O[C@H]1CC2C(=C1C)[C@H]1OC(=O)[C@](C)(O)[C@]1(O)[C@H](OC(=O)CCC)C[C@@]2(C)OC(C)=O (stereo partly drawn)
inactive: Potency [1] | Potency [2] | Potency [3] | Potency [4] | Potency [5] | outcome [6] inactive [at 25.7 µM] | Potency [7] | Potency (Hek293T)
active: Potency (CRL-7250) 2.24 µM | Potency (NIH3T3) 4.47 µM | Potency (PA-1) 5.01 µM | Potency (Tov112D) 5.01 µM

NC(=O)[C@@H](CC1CC1)[C@@H](CCC(F)(F)F)C(=O)N[C@H]1N=C(c2ccccc2)c2cccc(F)c2NC1=O
inactive: Potency [1] | Potency [2] | Potency [3] | Potency [4] | Potency [5] | outcome [6] | Potency [7] | max response (NIH3T3) -16.9% | Potency (C33A) | Potency (CAOV3) | Potency (CASKI) | Potency (Es-2) | Potency (HeLa) | Potency (Hek293T) | Potency (JEG-3) | Potency (OV90) | Potency (PA-1) | Potency (Tov-21-G) | Potency (Tov112D)

C=C1C(=O)OC2/C=C(\COO)CC/C=C(\COC(C)=O)CC(OC(=O)C(C)CC)C12 (stereo not drawn)
active: Potency (CRL-7250) 7.96 µM
inactive: Potency [2] | Potency [3] | Potency [4] | Potency [5] | outcome [6] | Potency [7] | Potency (C33A) | Potency (CAOV3) | Potency (CASKI) | Potency (Es-2) | Potency (HeLa) | Potency (JEG-3) | Potency (PA-1) | Potency (Tov-21-G) | Potency (Tov112D)

CCOC(=O)Nc1ccc(NCc2c(C)cc(C)cc2C)cc1N
inactive: Potency [2] | Potency [3] | Potency [4] | Potency [5] | outcome [6] | Potency [7] | outcome (CRL-7250) | max response (NIH3T3) 0.149% | Potency (C33A) | Potency (CASKI) | Potency (Es-2) | Potency (HeLa) | Potency (Hek293T) | Potency (JEG-3) | Potency (OV90) | Potency (PA-1) | Potency (Tov-21-G) | Potency (Tov112D)

CC[C@@H](C)[C@H]1C(=O)O[C@H](C(C)C)C(=O)N(C)[C@@H](C(C)C)C(=O)O[C@H](C(C)C)C(=O)N(C)[C@@H](C(C)C)C(=O)O[C@H](C(C)C)C(=O)N1C
inactive: Potency [3] | Potency [4] | Potency [5] | outcome [6] | Potency [7] | Potency (CASKI) | Potency (JEG-3)
active: Potency [1] 4.32 µM | Potency (CRL-7250) 3.85 µM

COc1ccc(C23CCC(=O)C=C2N(C)CC3)cc1OC (stereo not drawn)
inactive: Potency [1] | Potency [2] | Potency [4] | Potency [5] | Potency [7] | max response (NIH3T3) -27.9% | Potency (C33A) | Potency (CAOV3) | Potency (Es-2) | Potency (Hek293T) | Potency (OV90) | Potency (PA-1) | Potency (Tov-21-G) | Potency (Tov112D)
